# Compound activity deposited in PubChem by several laboratories.
# Hits are enriched below; roughly 1.6% of the tested compounds scored in any of these assays.
# INS promoter inh: TRM-6 insulin promoter activity inhibition; TRM-6 cells (human fetal islet line), insulin promoter-eGFP reporter, imaging; reporter expression induced with tamoxifen; 130,000 compounds, 0.9% hits; inhibition, % at 2 µM;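 active = inhibition above the mean plus 3 SD, with well images judged a real hit on visual review, cut at about 60% in these data, passing the limit was not always enough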
# F-actin modifier: cytoskeleton assembly modification | HUVEC TNFa F-actin phalloidin imaging, high content | 91,000 compounds, 0.18% hits | inhibition, % at 2 µM;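 active = inhibition above the batch mean plus 3 SD and confirmed as a hit by visual image inspection, cut at about 30% in these data, passing the limit was not always enough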
# VCAM1 TNFa inh: reduces TNF alpha induced VCAM1 expression in HUVEC; HUVEC TNFa-induced VCAM-1 immunofluorescence, high-content imaging; inhibition, % at 2 µM; 95,000 compounds, 0.48% hits; AID 802;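 active = inhibition above the batch mean plus 3 SD, with images confirmed as a hit by eye, cut at about 37% in these data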;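 note: 0% = TNF-stimulated DMSO wells and 100% = unstimulated control wells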
# Phagocytosis inh: blocks phagocytosis by macrophages; J774A.1 macrophage IgG-bead phagocytosis, imaging; inhibition, % at 5 µM; 110,000 compounds, 0.07% hits; AID 1029;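 active = inhibition above the mean of the plate negative controls plus 5 SD, cut at about 13% in these data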;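 note: phagocytic index as fraction of beads internalized from green versus red external bead signal; plate controls were DMSO negative control for no effect and cytochalasin-D positive control for full effect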
# TNFa cytotox: HUVEC cytotoxicity counter-screen, TNF alpha stimulated. HUVEC TNFalpha-stimulated, Hoechst cell count, imaging. cell count reduction, % at 2 µM. 93,000 compounds, 0.17% hits;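 active = cell count reduction exceeding the screen mean by over 5 SD, scaled to untreated wells per plate, cut at about 78% in these data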;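 note: cells counted after 24 h of TNF alpha exposure following the 1 h pretreatment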
# E-sel TNF inh: blocks E-selectin expression induced by TNF alpha; HUVEC TNFa-induced E-selectin immunofluorescence, high content; inhibition, % at 2 µM; 120,000 compounds, 0.71% hits; AID 1246;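 active = inhibition above the batch mean plus 3 SD, and confirmed as a hit on visual image review, cut at about 43% in these data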;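 note: 0% = TNF-stimulated DMSO wells and 100% = unstimulated control wells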
# * marks the source's active call; other numbers are inactive results; nt = not tested or not shown; [ ] = remark or other dose.
SMILES,INS promoter inh,F-actin modifier,VCAM1 TNFa inh,Phagocytosis inh,TNFa cytotox,E-sel TNF inh
CC[C@H](C)[C@@H]1NC(=O)c2cc([N+](=O)[O-])cc(I)c2NCC[C@@H](C(N)=O)NC(=O)[C@H](CCCN=C(N)N)NC1=O,-68,nt,nt,nt,nt,83*
O=c1cc(CSc2ccccn2)c2ccccc2[nH]1,38,16,12,nt,-44,4
O=C(Nc1nc2ccccc2s1)C1CC(=O)N(c2ccccc2)C1 (centres undefined),0,2,11,2,-5,17
O=C(O)C1CCCCC1C(=O)Nc1cc(Cl)ccc1Cl (centres undefined),46,37*,10,nt,54,-34
C[N+]12CCCCC1C(COC(=O)c1ccc3c(c1)OCO3)CCC2 (centres undefined),75*,-8,-12,-2,-14,9
CN(Cc1ccccc1)S(=O)(=O)c1ccc(NC(=S)NC(=O)C2CCCC2)cc1,29,6,48*,nt,16,-3
CCCn1nnc(NC(=O)COc2ccc(C3CCCCC3)cc2)n1,100*,-8,-68,-2,23,-12
CC(=O)NC(Cc1c[nH]c2ccccc12)C(=O)OCC(=O)Nc1ccc2c(c1)OCO2 (centres undefined),nt,8,12,0,-22,nt
COc1cc(CN2CCN(Cc3ccc(C)cc3)C(CCO)C2)ccc1O (centres undefined),78*,nt,nt,nt,nt,-1
C=CCOc1c2ccc(C(=O)NCc3ccccc3OC)cc2nn1C,19,28,68*,nt,72,6
Cc1ccc(-n2sc3ccccc3c2=O)cc1S(=O)(=O)N1CCCCC1,75*,-6,16,-5,0,2
CCN1C(=O)C(O)(CC(=O)c2ccccn2)c2ccccc21 (centres undefined),75*,-3,15,0,10,11
COc1ccc(Nc2ncnc3ccccc23)c(OC)c1,60,28,-4,nt,-15,-16
CCc1nc(NCCN2CCOCC2)c2oc3ccccc3c2n1,85*,-6,-13,-1,-7,nt
Cc1ccc(-n2c(=O)cc(N3CC(C)OC(C)C3)[nH]c2=O)cc1 (centres undefined),12,nt,nt,nt,nt,0
COc1ccc(NS(=O)(=O)c2cc(C)ccc2NC(=O)c2cc(C)oc2C)cc1,27,-59,44*,1,32,2
CC12CCC(C(=O)NCc3ccccc3Cl)(CC1=O)C2(C)C (centres undefined),-95,nt,nt,nt,nt,-4
CCn1cc(C2=NC(C)CO2)c2ccccc21 (centres undefined),84*,-3,-7,-1,-16,1
CC(C)N=C1NN=C(c2ccc(F)cc2)CS1,-33,nt,nt,nt,nt,nt
COc1cc(CC(=O)Nc2ncc(C)s2)cc(OC)c1OC,11,18,51*,-1,-23,-7
CCOc1ccc(-n2c(SCC(=O)Nc3nccs3)nc3c(c2=O)SCC3)cc1,nt,nt,nt,-1,nt,-35
Cc1nn(S(=O)(=O)c2ccccc2)c(C)c1Sc1ccc([N+](=O)[O-])cc1,-36,46*,10,-1,14,nt
COc1ccc(OC)c(-n2c(=S)[nH]c3c(sc(=S)n3-c3ccccc3)c2=O)c1,47,nt,nt,nt,nt,nt
Cc1ccc(C(=O)NC(=S)Nc2nc(-c3cccc([N+](=O)[O-])c3)cs2)c(Cl)c1,86*,nt,nt,nt,nt,17
CCOC(=O)c1[nH]c(C)c(C(=O)OCC)c1C,nt,-14,-9,0,2,nt
SMILES,INS promoter inh,F-actin modifier,VCAM1 TNFa inh,Phagocytosis inh,TNFa cytotox,E-sel TNF inh
O=C(NNC(=O)c1ccccc1-n1cccc1)c1ccc(Cl)cc1,-2,nt,-19,nt,9,54*
Cc1ccc(N(CC(=O)Nc2ccccc2-c2ccccc2)S(=O)(=O)c2ccccc2)c(C)c1,-22,nt,nt,-12,nt,-7
C/C(=N\Nc1nc(C)cc(C)n1)c1ccc(N2CCOCC2)cc1,17,nt,nt,nt,nt,nt
COc1ccc(C(=O)n2c(C)c(CCO)c(=O)n2C)cc1,nt,nt,nt,nt,nt,-29
COc1ccc(-n2c(C)c(C(C)=O)c(C(C)=O)c2C)cc1,nt,3,4,2,-11,nt
Cc1cc(C(=O)O)c(=O)[nH]c1C,-54,-47,10,-3,-12,-16
C=CCSc1nc2ccccc2n1C(=O)/C=C/c1cc(OC)c(OC)c(OC)c1,29,23,92*,nt,10,66*
CNC(=S)NCC(O)c1ccc([N+](=O)[O-])cc1 (centres undefined),-18,nt,nt,nt,nt,nt
NC(=O)[C@@H]1CCNc2c(I)cc([N+](=O)[O-])cc2C(=O)N[C@@H](CCC(=O)O)C(=O)N[C@@H](CO)C(=O)N1,-5,nt,nt,nt,nt,4
O=C(COc1ccc(Cl)cc1Cl)NCCCCc1ccccc1,-14,9,-1,nt,-13,-62
Cc1ccc(C(=O)NNC2CC(=O)N(c3ccc4c(c3)OCCO4)C2=O)cc1 (centres undefined),85*,nt,nt,nt,nt,nt
COCCNC(=O)C1CC(=O)N(c2ccc(OC)cc2)C1c1ccc(OC)cc1 (centres undefined),7,nt,nt,nt,nt,-4
COCCCNC(=O)COc1ccc(S(=O)(=O)NCc2ccccc2)cc1Cl,-54,nt,nt,-5,nt,92*
